m5-HT2A agonist – mouse Htr2a agonists via beta-arrestin recruitment, primary screen, cell-based, luminescence; 5-hydroxytryptamine receptor 2A (Mus musculus), P35363; CHO-K1 mHTR2A beta-arrestin complementation; percent of 30 µM serotonin response; activation, % at 7.6 µM; actives 0.66% (n = 360,000); AID 624169, 2012;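 active = activation above a run cutoff, the mean activation of all tested compounds plus 3 SD, cut at about 14% in these data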;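 also: 0% = plate median of compound wells and 100% = 30 µM serotonin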
MOR-DOR ag – agonists of OPRM1-OPRD1 heterodimerization, primary screen, cell-based, luminescence; activation, % at 9.3 µM; AID 504326, 2011; Mu-type opioid receptor (Homo sapiens) + Delta-type opioid receptor (Homo sapiens), …; actives 0.3% (n = 340,000); cells; in the data active = activation above about 18%;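 also: 0% = vehicle-treated cells and 100% = reference agonist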
Target sequence (P35372 whole entry, looked up): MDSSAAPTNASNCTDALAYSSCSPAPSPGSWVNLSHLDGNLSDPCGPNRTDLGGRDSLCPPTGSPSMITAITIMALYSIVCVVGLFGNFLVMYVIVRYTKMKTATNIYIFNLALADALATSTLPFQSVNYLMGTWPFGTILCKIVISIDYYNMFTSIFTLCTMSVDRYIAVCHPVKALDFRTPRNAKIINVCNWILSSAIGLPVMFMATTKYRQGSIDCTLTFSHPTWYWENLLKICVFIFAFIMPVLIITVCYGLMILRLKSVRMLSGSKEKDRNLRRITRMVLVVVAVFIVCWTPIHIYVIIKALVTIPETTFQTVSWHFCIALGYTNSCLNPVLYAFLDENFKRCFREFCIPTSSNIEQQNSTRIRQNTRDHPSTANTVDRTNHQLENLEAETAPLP
Target sequence (P41143 whole entry, looked up): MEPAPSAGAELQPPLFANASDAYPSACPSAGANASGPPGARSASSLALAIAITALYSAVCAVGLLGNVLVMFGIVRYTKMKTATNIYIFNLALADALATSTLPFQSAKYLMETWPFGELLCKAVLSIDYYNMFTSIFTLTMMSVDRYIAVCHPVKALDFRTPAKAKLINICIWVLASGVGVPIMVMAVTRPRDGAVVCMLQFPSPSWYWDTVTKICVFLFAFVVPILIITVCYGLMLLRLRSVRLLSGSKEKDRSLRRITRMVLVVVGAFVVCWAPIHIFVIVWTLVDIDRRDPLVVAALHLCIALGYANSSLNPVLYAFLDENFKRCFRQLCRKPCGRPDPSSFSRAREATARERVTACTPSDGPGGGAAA
HTR5A inv ctr – HTR5A inverse agonists in luminescence cell assay, primary screen, counter-screen for OPRM1-OPRD1 heterodimer inverse agonist project, full-deck HTS | AID 504634, 2011 | inhibition, % at 9.3 µM | 5-hydroxytryptamine receptor 5A (Homo sapiens), P47898 | actives 0.083% (n = 340,000) | HTR5A cell line, inverse agonism; in the data active = inhibition mostly above about 23%, no sharp cut-off; inactive = mostly below about 18%;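 also: 0% = cells with DMSO and 100% = no-cell wells with DMSO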
MOR-DOR inv ag – inverse agonists of MOR-DOR heterodimerization, primary screen, cell-based, luminescence; inhibition, % at 9.3 µM; AID 504357, 2011; actives 0.21% (n = 340,000); cell-based MOR-DOR heterodimer luminescence, inverse agonism; Mu-type opioid receptor (Homo sapiens) + Delta-type opioid receptor (Homo sapiens), …; in the data active = inhibition above about 22%, passing the limit was not always enough;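 also: 0% = cells with DMSO and 100% = wells without cells with DMSO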
HTR5A ag ctr – HTR5A agonists in luminescence cell assay, primary screen, counter-screen for OPRM1-OPRD1 heterodimer agonist project, full-deck HTS. 5-hydroxytryptamine receptor 5A (Homo sapiens), P47898. activation, % at 9.3 µM. AID 504692, 2011. actives 0.61% (n = 340,000). cell-based; in the data active = activation mostly above about 9.5%, no sharp cut-off; inactive = mostly below about 7.6%;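 also: 0% = cells with vehicle only and 100% = reference agonist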
* marks the source's active call; other numbers are inactive results; / = not tested or not shown. Rows were chosen to be rich in hits. Some 1.6% of all compounds tested hit in one or more screens of this group.

SMILES	m5-HT2A agonist	MOR-DOR ag	HTR5A inv ctr	MOR-DOR inv ag	HTR5A ag ctr
Cc1ccccc1N1CCN(Cc2c[nH]c3ccccc23)CC1	-5	5	19	-27	-2
COc1ccc(OC(F)(F)F)cc1CC1(C)C(=O)Nc2c(Cl)ccc(Cl)c21 (stereo not drawn)	5	/	/	/	/
CNC(=S)NCCN1CCOCC1	2	-1	14	7	13*
Cn1c2ccccc2c(=O)c2c(=O)n(C3CCCCC3)c(-c3ccco3)nc21	6	-4	-48	21	13*
COC(=O)CCCC1=CC2=CC(=O)C(C)(OC(=O)c3cccs3)C(=O)C2=CN1CCCCO (stereo not drawn)	3	4	-23	-20	12*
CC(=O)N(C(C)=O)N1C(=O)c2cccc3c(N4CCOCC4)ccc(c23)C1=O	-2	-3	-30	15	11*
CCOC(=O)C1(CCOc2ccccc2)CCN(Cc2ccc(CO)o2)CC1	-9	3	6	-20	-2
O=C(COc1ccccc1[N+](=O)[O-])Nc1ccc(NC(=O)c2cc3ccccc3o2)cc1	0	7	-24	-36	8
O=C(Nc1c(C(=O)N2CCOCC2)cnn1-c1ccccc1)c1ccc(F)cc1	15*	-3	-4	14	0
O=C(Oc1cccc(C(=S)N2CCOCC2)c1)c1ccc([N+](=O)[O-])cc1[N+](=O)[O-]	2	10	-25	-75	9.4*
CCOC(=O)c1c(NC(=O)c2ccco2)sc2c1CCCC2	6	-2	1	12	5
CC(=O)Oc1ccc(/C(C)=N/N2CCN(Cc3ccc(C)cc3)CC2)cc1	-1	-1	-36	7	9.8*
COc1ccccc1CNC(=O)c1ccc2nc(C)c(N(C)Cc3ccc(NC(C)=O)cc3)n2c1	-5	/	/	/	/
CC(=O)c1cccc(NC(=O)c2ccc(-c3c(C)noc3C)c3ccoc23)c1	1	/	/	/	/
CCCn1c(=S)[nH]c2cc(OC)c(OC)cc2c1=O	6	-1	-6	5	-2
Cc1ccnc(NCc2cc(Cl)cc(Cl)c2O)c1	-2	/	/	/	/
CCCNC(=O)Cn1c(=O)oc2cc(S(=O)(=O)N3CC(C)CC(C)C3)ccc21 (stereo not drawn)	-3	-2	-41	8	11*
c1ccc(CN2CCN(c3ncnc4nc[nH]c34)CC2)cc1	24*	-2	-1	10	0
O=C(Nc1cccc(-c2cnc3ccccc3n2)c1)c1cccc(NC(=O)c2ccco2)c1	6	51*	-53	-265	14*
C=C(C)c1cccc(C(C)(C)NC(=O)Nc2ncccn2)c1	-5	1	3	-8	-1
CCCC(=O)Nc1nnc(-c2ccc(Cl)s2)o1	27*	-2	-25	12	9
Cc1ccc(NC(=O)c2ccc3ccccc3n2)nc1	-4	-1	-51	5	14*
O=C(NNC(=O)c1cccc2ccccc12)c1ccc(-c2ccccc2)cc1	-2	6	-52	-33	13*
Cc1ccc(C2/C(=C(\O)c3ccc4c(c3)OCCO4)C(=O)C(=O)N2Cc2cccnc2)cc1 (stereo not drawn)	-3	-2	9	13	-1
CC(C)c1ccc(S(=O)(=O)/N=C2/C=C(Sc3ncn[nH]3)C(=O)c3ccccc32)cc1	1	25*	19	-127	3
SMILES	m5-HT2A agonist	MOR-DOR ag	HTR5A inv ctr	MOR-DOR inv ag	HTR5A ag ctr
CCc1nn(CC(=O)N2CCC(C)CC2)c(=O)c2cccn12	-3	-2	-23	8	-6
O=C(C1CCCCC1)N1C[C@@H](O)[C@H](n2cc(C3CC3)nn2)C[C@@H]1c1ccccc1	0	/	/	/	/
CN(Cc1ccc(Cl)cc1)C(c1cc2ccccc2o1)c1nnnn1C(C)(C)C (stereo not drawn)	-5	/	/	/	/
COc1ccc2c(c1)[nH]c1c(Cl)ncnc12	9	2	9	-11	12*
c1ccc(-c2cnn3nnnc3n2)cc1	-2	1	-26	-4	12*
C(=N\NC1=Nc2cccc3cccc1c23)/c1ccccc1	-2	6	-19	-34	7
C[C@]1(CO)CCC[C@@]2(C)C1CC[C@@H](CO)[C@@H]2CCc1ccoc1 (stereo partly drawn)	4	0	-38	-1	9.8*
COc1ccccc1NCC(=O)N/N=C(\C)c1cccs1	0	3	-36	-17	14*
COc1ccc(S(=O)(=O)N2CCOC23CCN(S(=O)(=O)c2c(C)cc(C)cc2C)CC3)cc1	1	4	8	-24	11*
CN(CC(=O)Nc1c(Cl)cccc1Cl)C(=O)c1ccc(-n2cncn2)c([N+](=O)[O-])c1	-14	1	-31	-5	11*
COc1cc(/C=N/NC(=O)c2cc3c(ccc4ccccc43)o2)cc(OC)c1O	-3	9	-43	-48	11*
COc1ccc(C2c3ccc(O)cc3Oc3ncn4nc(-c5ccccn5)nc4c32)cc1 (stereo not drawn)	-4	16	-17	-80	12*
CC(NC(=O)CSc1nc2ccccc2n1C)c1ccccc1 (stereo not drawn)	-7	1	-31	-5	14*
O=C(c1ccccc1Cl)N1N=C(c2cccs2)CC1c1cccc(O)c1 (stereo not drawn)	2	-2	-1	12	11*
Cc1cc(C)cc(NC(=O)C(Nc2ccccc2)c2ccccc2)c1 (stereo not drawn)	-6	11	-10	-51	12*
Cc1ccc(S(=O)(=O)N2C[C@H]3C(=O)C[C@@H]4C(=O)N(c5ccccc5)C(=O)[C@@H]4[C@@H]3C[C@H]2c2cccc(Cl)c2)cc1	7	/	/	/	/
O=C(NC(c1ccccc1)c1ccsc1)C1CCN(Cc2ccc(Oc3ccccc3)cc2)CC1 (stereo not drawn)	-6	/	/	/	/
S=c1[nH]nc(C2CC2)n1Cc1ccccc1	0	-1	-5	3	2
CC1CN(C(=O)CCS(=O)(=O)c2ccccc2)CC(C)O1 (stereo not drawn)	-3	-2	1	8	14*
CCC(C)[C@@H](NC(=O)OC(C)(C)C)c1nnc(S(=O)(=O)Cc2cccc(C)c2)o1 (stereo partly drawn)	0	-1	3	4	14*
Cc1c2ccccc2nc2ccccc12	-3	0	1	1	0
COc1ccc(S(=O)(=O)Nc2ccccn2)cc1	-2	-1	-3	3	2
COC(=O)C[C@H]1CC[C@H](NS(=O)(=O)c2cn(C)cn2)[C@@H](CO)O1	8	/	/	/	/
COc1cc([C@H]2c3[nH]c4ccccc4c3C[C@H]3C(=O)N4[C@@H](c5cc(OC)c(OC)c(OC)c5)c5[nH]c6ccccc6c5C[C@H]4C(=O)N23)cc(OC)c1OC	6	21*	-28	-128	10
